Experimental data reported in PubChem BioAssay (Tox21).
Inconclusive results are not listed. A number with no mark means an inactive call. The source made the active and inactive calls. The call rests on the fitted dose curve; in most records, active means well fitted activation curve with a large enough effect in the repeat runs; inconclusive means weak or mixed curves; inactive means flat fitted curve, though single readings scatter.

test: A CellTox Green Cytotoxicity Assay to monitor cytotoxicity in HEK293 cells - 24 hour (AID 1224875); settings: CellTox Green fluorescence; series mostly up to 76.8 µM; activity change: at the top concentration; further: nearly all actives have a fitted effect of over 45% in size
Text: National Center for Advancing Translational Sciences [NCATS]
NIH Chemical Genomics Center [NCGC]
U.S. Environmental Protection Agency [EPA]
National Institutes of Environmental Health Sciences [NIEHS]
National Toxicology Program [NTP]
Cell-based models are critical for drug discovery. Determining the natural cytotoxic effects resulting from test compounds is an essential research activity. A CellTox Green Cytotoxicity Assay to monitor cytotoxicity in real time of continues cell culture during 40 hours of the compound treatment was used to screen Tox21 10K library compounds in Hek293 cells. CellTox Green Cytotoxicity Assay is a nonlytic, homogeneous, biofluorescent method to measure cytotoxicity in cell culture after experimental manipulation. The assay system uses a proprietary asymmetric cyanine dye that is excluded from viable cells but preferentially stains the dead cell's DNA. […] Viable cells produce no appreciable increases in fluorescence. Therefore, the fluorescence signal produced by the binding interaction with dead cell DNA is proportional to cytotoxicity.
The mixture of Hek293 cell suspension and reagents were dispensed at 600cells/6 ul/well in 1536-well tissue culture treated black solid bottom plates using a Multidrop dispenser. After the assay plates were incubated at a 37 C/5% CO2 incubator for 5 hours, 23 nL of compounds dissolved in DMSO, positive and negative controls was transferred to the assay plate by a pintool work station. The plates were incubated at 37 C for 40 hours. The fluorescence intensity were measured at 0h, 8h, 16h, 24h, 32h and 40h time points using ViewLux plate reader during compound treatment.
On the % scale 0 is the no-effect control and ±100 the full control effect; potency means the concentration at half of the fitted maximal effect.

Row | Structure (SMILES) | activity change | Potency
1 | COc1ccccc1C=O | 20% | 
2 | O=C[C@H](O)[C@H](O)[C@H](O)CO | -0.364% | 
3 | COc1ccccc1OCCNCC(O)COc1cccc2[nH]c3ccccc3c12 (stereo not given) | 14.7% [at 35.3 µM, hits give high values] | 
4 | COc1cccc(OC)c1O | 6.91% | 
5 | CCCOc1sc(C(=O)N2CCC(c3cc(CN)ccc3F)CC2)c(C)c1Br |  | 22.5 µM (active)
6 | ClC/C=C\CCl | -3.08% | 
7 | Cc1cccc(C)n1 | -3.5% | 
8 | CC(C)c1ccc(O)c(C(C)C)c1 |  | 21.9 µM (active)
9 | C/C=C/C(=O)C1=C(C)CCCC1(C)C | 22.2% | 
10 | COc1cc(C=C2CCC/C(=C\c3ccc(O)c(OC)c3)C2=O)ccc1O | -0.537% [at 35.3 µM, hits give high values] | 
11 | CCOC(=O)N1CCC(=C2c3ccc(Cl)cc3CCc3cccnc32)CC1 | 2.36% [at 35.3 µM, hits give high values] | 
12 | CCC(=O)OCCc1ccccc1 | -4.3% | 
13 | CC(=O)OC1CCCCC1 | -9.56% | 
14 | Oc1c(Br)cc(Br)c2cccnc12 | -1.67% [at 35.3 µM, hits give high values] | 
15 | CCCCOc1ccc(C(=O)CCN2CCCCC2)cc1 |  | 16.9 µM (active)
16 | CC[N+](CC)(CC)Cc1ccccc1 | -0.41% | 
17 | Cc1cn[nH]c1 | -3.87% [at 35.3 µM, hits give high values] | 
18 | Cc1cnccn1 | -3.79% | 
19 | CCCCCCCOC(=O)c1ccc(O)cc1 |  | inactive
20 | COC(=O)CC(C)CCC=C(C)C (stereo not given) | -2.43% | 

Row | Structure (SMILES) | activity change | Potency
21 | CCCCCCCCC(C)=O | -13.9% | 
22 | CCN=C1C=CC(=C(c2ccc(N(CC)CC)cc2)c2ccc(N(CC)CC)cc2)c2ccccc21 |  | 19.4 µM (active)
23 | c1ccc(Nc2cccc3ccccc23)cc1 |  | inactive
24 | CCCC(C)CCC(C)=O (stereo not given) | 6.3% | 
25 | CC(C)=CCCC(C)O (stereo not given) | 21.8% | 
26 | Cc1cccc(N(C)C)c1 | 1.11% | 
27 | OCCC(O)CO (stereo not given) | -1.57% | 
28 | CCCCCCC(C)OC(=O)COc1nc(F)c(Cl)c(N)c1Cl (stereo not given) | 17.4% | 
29 | c1cc[nH]c1 | 12.3% | 
30 | CCOB(OCC)OCC | -24.5% | 
31 | CCc1c(Br)c(Br)c(Br)c(Br)c1Br | -2.37% | 
32 | NCCCCCCNCCCCCCN | -5.13% | 
33 | Brc1ccccn1 | -9.09% | 
34 | CCCCCCCOC(=O)c1ccccc1C(=O)OCCCCCCC | -2.01% | 
35 | CCc1cccc(CC)c1NC(=O)C(=O)O | 13.7% | 
36 | COc1cccc(CCc2ccccc2OCC(CN(C)C)OC(=O)CCC(=O)O)c1 (stereo not given) | 13.9% [at 35.3 µM, hits give high values] | 
37 | OCCCS | -10.8% | 
38 | CC(=O)c1ccccc1N | -19.2% | 
39 | COCC(=O)O[C@]1(CCN(C)CCCc2nc3ccccc3[nH]2)CCc2cc(F)ccc2[C@@H]1C(C)C |  | 21.3 µM (active)
40 | CN(C)CCOC(c1ccccc1)c1ccccc1 (tested in a mixture with another compound) | -2.21% | 
